In ChEMBL document CHEMBL1961873, “Compounds: GSK PKIS; Assays: Nanosyn kinase panel” (2012):
Values joined by “and” are separate entries in the source; they are usually repeats but may differ in a detail not shown here. Equal entries are not always repeated.

Each compound was assayed against Leukocyte tyrosine kinase receptor (Homo sapiens) (UniProt P29376). Conditions: at 1 µM.
Chain of Leukocyte tyrosine kinase receptor (Homo sapiens) (P29376 whole entry): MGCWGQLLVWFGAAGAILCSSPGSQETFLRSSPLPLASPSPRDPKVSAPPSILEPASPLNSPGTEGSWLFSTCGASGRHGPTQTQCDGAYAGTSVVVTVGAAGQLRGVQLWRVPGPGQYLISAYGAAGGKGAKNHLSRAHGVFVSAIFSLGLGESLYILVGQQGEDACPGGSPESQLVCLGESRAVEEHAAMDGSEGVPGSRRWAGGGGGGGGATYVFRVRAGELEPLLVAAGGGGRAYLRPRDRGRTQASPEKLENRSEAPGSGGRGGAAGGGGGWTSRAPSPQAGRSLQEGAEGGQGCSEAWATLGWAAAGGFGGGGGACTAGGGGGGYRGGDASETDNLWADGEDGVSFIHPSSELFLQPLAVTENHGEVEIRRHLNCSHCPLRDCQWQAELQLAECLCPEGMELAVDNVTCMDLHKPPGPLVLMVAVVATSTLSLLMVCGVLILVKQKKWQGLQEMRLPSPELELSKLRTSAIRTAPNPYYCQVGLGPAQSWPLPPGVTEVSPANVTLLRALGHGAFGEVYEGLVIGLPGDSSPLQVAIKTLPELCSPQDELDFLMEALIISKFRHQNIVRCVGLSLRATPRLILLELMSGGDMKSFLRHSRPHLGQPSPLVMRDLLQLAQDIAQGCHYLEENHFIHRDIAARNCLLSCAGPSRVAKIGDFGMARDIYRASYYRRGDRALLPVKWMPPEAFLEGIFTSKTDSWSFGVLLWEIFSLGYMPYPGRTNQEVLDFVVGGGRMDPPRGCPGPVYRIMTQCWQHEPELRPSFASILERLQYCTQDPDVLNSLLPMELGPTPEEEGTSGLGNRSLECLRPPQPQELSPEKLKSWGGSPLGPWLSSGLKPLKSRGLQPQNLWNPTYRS
`CCS(=O)(=O)c1ccc(OC)c(Nc2ncc(-c3cccc(F)c3)o2)c1` showed an inhibition of 6.89%. Compound `CC1(C)CC(n2cnc(-c3ccc(F)cc3)c2-c2ccnc(N)n2)CC(C)(C)N1` has an inhibition of 0.76%. Work on `Fc1ccc(Nc2nccc(-c3c(-c4ccc(C(F)(F)F)cc4)nn4ncccc34)n2)cc1F` yielded an inhibition of 3.06%. Work on `CCOc1ccc2c(-c3ccnc(Nc4cc(OC)cc(C(F)(F)F)c4)n3)cnn2n1` yielded an inhibition of 1.37%. Compound `CS(=O)(=O)CCNCc1ccoc1-c1ccc2ncnc(Nc3ccc(OCc4ccccc4)cc3)c2c1` has an inhibition of 1.37%. For `Cc1ccc(-c2cc3c(NC(=O)C4CC4)ncnc3o2)cc1`, the inhibition was 3.83%. `O=C(O[C@H]1CN[C@H](C#Cc2cc3ncnc(Nc4ccc(OCc5cccc(F)c5)c(Cl)c4)c3s2)C1)N1CCOCC1` showed an inhibition of 5.96%. `COc1ccc(Nc2ncc(-c3ccccc3)o2)cc1OC` showed an inhibition of 2.24%. For `O=C(O[C@H]1CN[C@H](C#Cc2cc3ncnc(Nc4ccc5c(ccn5Cc5cc(F)ccc5F)c4)c3s2)C1)N1CCOCC1`, the inhibition was 4.15%. With `Cc1c2ccc(N(C)c3ccnc(Nc4cccc(S(N)(=O)=O)c4)n3)cc2nn1C` the inhibition was 24.1%. Compound `OCCCNc1nccc(-c2c(-c3ccc(F)cc3)nn3cc(C(F)(F)F)ccc23)n1` has an inhibition of -0.25%. For `O=C(O[C@H]1CN[C@H](C#Cc2cc3ncnc(Nc4ccc5c(cnn5Cc5ccccc5)c4)c3s2)C1)N1CCOCC1`, the inhibition was -0.87%. Compound `CCS(=O)(=O)c1ccc(OC)c(Nc2ncc(-c3cccc(C(C)=O)c3)o2)c1` has an inhibition of 3.34%. In the case of `CS(=O)(=O)CCNCc1ccc(-c2ccc3ncnc(Nc4ccc(OCc5ccccc5)cc4)c3c2)o1`, the inhibition is reported as 4.57%. `Cn1c(-c2nonc2N)nc2cnccc21` was tested, and the inhibition was 4.18%. Compound `COc1cc2c(cc1Nc1nc(Nc3cccc(F)c3C(N)=O)c3cc[nH]c3n1)N(C(=O)CN1CCN(C(C)C)CC1)CC2` has an inhibition of 80.7%. `Fc1cccc(COc2ccc(Nc3ncncc3C#Cc3ccccc3)cc2Cl)c1` was tested, and the inhibition was 4.63%. `CS(=O)(=O)Nc1ccc(-c2ccc3c(NC(=O)C4CC4)n[nH]c3c2)cc1` was tested, and the inhibition was 3.75%. In the case of `CCCNc1cccc(-n2ncc3c(N/N=C/c4ccncc4)ncnc32)c1`, the inhibition is reported as 4.23%. For `Nc1ncnc2occ(-c3ccc(NC(=O)Nc4cc(C(F)(F)F)ccc4F)cc3)c12`, the inhibition was 53.6% and 34%. `NS(=O)(=O)c1cccc(N/C=C2\C(=O)Nc3ccccc32)c1` showed an inhibition of 10.6%. `COc1cc(N2CCN(C(C)C)CC2)ccc1Nc1nc(Nc2cccc3ncccc23)c2cc[nH]c2n1` was tested, and the inhibition was 80.2%. With `CN1CCC(C(=O)Nc2n[nH]c3nc(-c4ccc(O)cc4)c(Br)cc23)CC1` the inhibition was 50.1% and 45.5%. `CCn1c(-c2nonc2N)nc2cncc(C(=O)NCCNC)c21` gave an inhibition of 5.16%. For `CCN1CCC(C(=O)Nc2n[nH]c3nnc(-c4cccc(F)c4F)cc23)CC1`, the inhibition was -0.29%. Compound `CNC(=O)c1sc(-n2cnc3cc(OC)c(OC)cc32)cc1OCc1ccccc1C(F)(F)F` has an inhibition of 3.95%. `N#Cc1ccc2c(-c3ccnc(NC4CC4)n3)c(-c3ccc(F)cc3)nn2c1` was tested, and the inhibition was -0.2%. `COc1ccc2ncn(-c3cc(O[C@H](C)c4ccccc4C(F)(F)F)c(C(N)=O)s3)c2c1` was tested, and the inhibition was 1.97%. For `c1cnn2ncc(-c3ccnc(NCCCN4CCOCC4)n3)c2c1`, the inhibition was 2.33%. `O=C(Nc1n[nH]c2nnc(-c3cccnc3)cc12)C1CC1` showed an inhibition of 0.15%. `CS(=O)(=O)CCNCc1ccc(-c2ccc3ncnc(Nc4ccc(OCc5cccc(C(F)(F)F)c5)cc4)c3c2)o1` showed an inhibition of 4.64%.

These compounds were tested against Tyrosine-protein kinase Lyn (Homo sapiens) (UniProt P07948). Conditions: at 0.1 µM.
Chain of Tyrosine-protein kinase Lyn (Homo sapiens) (P07948 2-512 limits assumed): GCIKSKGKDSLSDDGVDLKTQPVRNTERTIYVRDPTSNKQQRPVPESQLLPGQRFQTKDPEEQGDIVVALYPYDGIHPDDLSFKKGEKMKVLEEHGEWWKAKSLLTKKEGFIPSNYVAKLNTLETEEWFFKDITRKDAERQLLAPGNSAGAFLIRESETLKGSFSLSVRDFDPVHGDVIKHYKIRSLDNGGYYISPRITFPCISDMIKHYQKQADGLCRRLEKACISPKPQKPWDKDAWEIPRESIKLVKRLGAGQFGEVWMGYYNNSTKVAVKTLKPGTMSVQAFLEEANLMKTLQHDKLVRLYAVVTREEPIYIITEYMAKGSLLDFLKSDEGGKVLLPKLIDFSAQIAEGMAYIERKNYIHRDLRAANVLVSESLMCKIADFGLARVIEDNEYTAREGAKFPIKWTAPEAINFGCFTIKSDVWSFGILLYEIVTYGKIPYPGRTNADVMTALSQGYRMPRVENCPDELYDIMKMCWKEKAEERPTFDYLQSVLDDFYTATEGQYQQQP
`CCS(=O)(=O)c1ccc(OC)c(Nc2ncc(-c3cccc(F)c3)o2)c1` was tested, and the inhibition was 32.5%. In the case of `CC1(C)CC(n2cnc(-c3ccc(F)cc3)c2-c2ccnc(N)n2)CC(C)(C)N1`, the inhibition is reported as 0.33%. `Fc1ccc(Nc2nccc(-c3c(-c4ccc(C(F)(F)F)cc4)nn4ncccc34)n2)cc1F` was tested, and the inhibition was 2.77%. For `CCOc1ccc2c(-c3ccnc(Nc4cc(OC)cc(C(F)(F)F)c4)n3)cnn2n1`, the inhibition was 2.55%. `CS(=O)(=O)CCNCc1ccoc1-c1ccc2ncnc(Nc3ccc(OCc4ccccc4)cc3)c2c1` gave an inhibition of 2.38%. For `Cc1ccc(-c2cc3c(NC(=O)C4CC4)ncnc3o2)cc1`, the inhibition was 5.46%. Compound `O=C(O[C@H]1CN[C@H](C#Cc2cc3ncnc(Nc4ccc(OCc5cccc(F)c5)c(Cl)c4)c3s2)C1)N1CCOCC1` has an inhibition of 5.44%. `COc1ccc(Nc2ncc(-c3ccccc3)o2)cc1OC` showed an inhibition of 7.52%. For `O=C(O[C@H]1CN[C@H](C#Cc2cc3ncnc(Nc4ccc5c(ccn5Cc5cc(F)ccc5F)c4)c3s2)C1)N1CCOCC1`, the inhibition was 4.33%. `Cc1c2ccc(N(C)c3ccnc(Nc4cccc(S(N)(=O)=O)c4)n3)cc2nn1C` gave an inhibition of 41.3%. Compound `OCCCNc1nccc(-c2c(-c3ccc(F)cc3)nn3cc(C(F)(F)F)ccc23)n1` has an inhibition of 3.88%. `O=C(O[C@H]1CN[C@H](C#Cc2cc3ncnc(Nc4ccc5c(cnn5Cc5ccccc5)c4)c3s2)C1)N1CCOCC1` showed an inhibition of 1.1%. Work on `CCS(=O)(=O)c1ccc(OC)c(Nc2ncc(-c3cccc(C(C)=O)c3)o2)c1` yielded an inhibition of 11.3%. `CS(=O)(=O)CCNCc1ccc(-c2ccc3ncnc(Nc4ccc(OCc5ccccc5)cc4)c3c2)o1` was tested, and the inhibition was 4.79%. With `Cn1c(-c2nonc2N)nc2cnccc21` the inhibition was 4.05%. For `COc1cc2c(cc1Nc1nc(Nc3cccc(F)c3C(N)=O)c3cc[nH]c3n1)N(C(=O)CN1CCN(C(C)C)CC1)CC2`, the inhibition was 0.63%. For `Fc1cccc(COc2ccc(Nc3ncncc3C#Cc3ccccc3)cc2Cl)c1`, the inhibition was 6.26%. In the case of `CS(=O)(=O)Nc1ccc(-c2ccc3c(NC(=O)C4CC4)n[nH]c3c2)cc1`, the inhibition is reported as 3.8%. With `CCCNc1cccc(-n2ncc3c(N/N=C/c4ccncc4)ncnc32)c1` the inhibition was 18%. For `Nc1ncnc2occ(-c3ccc(NC(=O)Nc4cc(C(F)(F)F)ccc4F)cc3)c12`, the inhibition was 20.4% and 9.18%. `NS(=O)(=O)c1cccc(N/C=C2\C(=O)Nc3ccccc32)c1` gave an inhibition of 5.77%. Work on `COc1cc(N2CCN(C(C)C)CC2)ccc1Nc1nc(Nc2cccc3ncccc23)c2cc[nH]c2n1` yielded an inhibition of 0.41%. With `CN1CCC(C(=O)Nc2n[nH]c3nc(-c4ccc(O)cc4)c(Br)cc23)CC1` the inhibition was 4.2% and 2.89%. Compound `CCn1c(-c2nonc2N)nc2cncc(C(=O)NCCNC)c21` has an inhibition of 5.55%. `CCN1CCC(C(=O)Nc2n[nH]c3nnc(-c4cccc(F)c4F)cc23)CC1` gave an inhibition of 0.08%. With `CNC(=O)c1sc(-n2cnc3cc(OC)c(OC)cc32)cc1OCc1ccccc1C(F)(F)F` the inhibition was 3.05%. Compound `N#Cc1ccc2c(-c3ccnc(NC4CC4)n3)c(-c3ccc(F)cc3)nn2c1` has an inhibition of -0.29%. In the case of `COc1ccc2ncn(-c3cc(O[C@H](C)c4ccccc4C(F)(F)F)c(C(N)=O)s3)c2c1`, the inhibition is reported as 0.92%. With `c1cnn2ncc(-c3ccnc(NCCCN4CCOCC4)n3)c2c1` the inhibition was 5.49%. `O=C(Nc1n[nH]c2nnc(-c3cccnc3)cc12)C1CC1` showed an inhibition of 0.94%. Work on `CS(=O)(=O)CCNCc1ccc(-c2ccc3ncnc(Nc4ccc(OCc5cccc(C(F)(F)F)c5)cc4)c3c2)o1` yielded an inhibition of 4.67%.
